Tb PYK inh – inhibitors of Trypanosoma brucei pyruvate kinase | Q57TT1 | TbPYK enzyme, Kinase-Glo Plus ATP luminescence, 45 min | Potency, µM (series often up to 76.8 µM), for the others: at the top dose activity, negative = inhibition, usual class: inhibitors | 0.12% of 410,000 active; active = well fitted curve in the direction sought with a large enough effect; inconclusive = small, poorly fitted or top-dose-only effect, or another doubt; inactive = no such curve, though single readings can be large; an effect the other way counts as inactive or inconclusive; also: potency is read from the fitted curve at half-maximal effect; % is scaled to controls: 0 for no effect and ±100 for the full control effect; nearly all actives have a fitted effect of over 50% in size
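TbPYK + substrate in 50 mM TEA pH 7.2, 100 mM KCl, 10 mM MgCl2, 0.05% BSA, 0.01% Tween-20; cpd pinned; ADP 130 uM final; 45 min RT; Kinase-Glo Plus 10 min; luminescence endpoint.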
CHX counter – counter-screen for Shiga toxin inhibitors: cycloheximide protein synthesis inhibition. cell reporter, cycloheximide protein synthesis inhibition counterscreen. AID 2314. 12% of 300,000 active. max response, %; in the data active = max response mostly above about 13%, no sharp cut-off; inactive = mostly below about 14%; also: read at 38.3 µM for the half of the compounds with a filed dose; 0% is about no effect
NS1 function inh – influenza NS1 inhibition; Potency, µM (series often up to 46.1 µM), for the others: at the top dose activity, positive = more growth; AID 2326; 0.4% of 270,000 active; also: potency is read from the fitted curve at half-maximal effect; actives are rising curves; nearly all actives have a fitted effect of over 50% in size
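Recovery from NS1-induced slow growth read by OD600 in budding yeast switched to galactose assay medium (pH 6.0, -URA) at 1:100 dilution. Compound 23 nl per well; the matching strain lacking NS1 serves as control.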
Shiga inhibitor – inhibitors of Shiga toxin in Vero cells; Vero cells, Shiga toxin protein synthesis inhibition reporter; inhibition, % at 38.7 µM; 9.2% of 290,000 active; AID 2315; in the data active = inhibition mostly above about 28%, no sharp cut-off; inactive = mostly below about 43%; also: 0% is about no effect
SARS PLpro yeast – SARS-CoV PLP inhibition in yeast | S. cerevisiae expressing SARS-CoV PLpro, growth rescue | Potency, µM (highest dose often 32.9 µM), for inactives: at the top dose activity, positive = growth rescue, actives largely listed as activators | 0.19% of 330,000 active; also: potency is read from the fitted curve at half-maximal effect; 0% is about no effect; nearly all actives have a fitted effect of over 55% in size
LmPK inh – blocks Leishmania mexicana pyruvate kinase activity; Q27686; purified LmPK, Kinase-Glo ATP luminescence, 1 h; Potency, µM (doses to about 57.5 µM), for the others: top-dose activity change, negative = inhibition, most hits filed as inhibitors; 0.37% of 290,000 active; active = well fitted curve in the direction sought with a large enough effect; inconclusive = small, poorly fitted or top-dose-only effect, or another doubt; inactive = no such curve, though single readings can be large; an effect the other way counts as inactive or inconclusive; also: potency is read from the fitted curve at half-maximal effect; % is scaled to controls: 0 for no effect and ±100 for the full control effect
Target sequence (Q27686 whole entry, looked up): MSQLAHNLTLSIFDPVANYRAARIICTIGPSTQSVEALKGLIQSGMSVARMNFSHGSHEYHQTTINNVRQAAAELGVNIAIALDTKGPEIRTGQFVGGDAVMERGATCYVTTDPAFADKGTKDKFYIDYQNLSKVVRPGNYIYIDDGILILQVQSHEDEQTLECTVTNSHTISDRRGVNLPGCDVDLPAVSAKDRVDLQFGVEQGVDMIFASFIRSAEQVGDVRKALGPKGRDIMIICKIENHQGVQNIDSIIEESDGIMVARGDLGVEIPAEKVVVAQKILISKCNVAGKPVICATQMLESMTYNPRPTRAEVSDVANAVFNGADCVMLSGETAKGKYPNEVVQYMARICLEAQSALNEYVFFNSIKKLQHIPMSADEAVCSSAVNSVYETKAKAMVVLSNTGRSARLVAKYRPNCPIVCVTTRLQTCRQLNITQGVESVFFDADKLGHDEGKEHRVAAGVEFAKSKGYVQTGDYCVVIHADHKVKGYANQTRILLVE
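qHTS format; LmPK 0.1 nM; substrates PEP 0.5 mM and ADP 0.1 mM. One-hour room-temperature incubation, then coupled luciferase luminescence; 0.5 nM enzyme wells mark activation.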
* marks the source's active call; other numbers are inactive results; u = inconclusive; x = not tested or not shown. Shown is part of a subset that was picked to be rich in hits. Unless noted, calls follow the shape of the full dose curve.

SMILES | Tb PYK inh | CHX counter | NS1 function inh | Shiga inhibitor | SARS PLpro yeast | LmPK inh
Cc1nnc(SCC(=O)c2ccc(Br)cc2)s1 | 6% | 19* | 0% | 41 | 0% | -1%
CC1CCN(S(=O)(=O)c2ccc3c(c2)N(CC(=O)NCCc2ccc(Cl)cc2)C(=O)CO3)CC1 | -8% | x | x | x | x | x
O=C/C(=C\Nc1ccccn1)c1nc2cc(Cl)ccc2o1 | -6% | 47* | u | 63* | -66% | 3%
CCOC(=O)c1ccccc1NC(=O)CCOc1ccccc1 | 0% | x | x | x | x | x
O=S(=O)(c1cccc2ccccc12)N1CCC2CC1c1cc(-c3ccc4c(c3)OCO4)ccc12 (configuration not stated) | 1% | x | x | x | x | x
COCC1CCN(C(=O)c2cc(COc3ccc(C)c(C)c3)on2)C1 (configuration not stated) | 0% | 10 | -31% | 12 | -7% | -4%
Cn1ccsc1=NC(=O)c1cccc(OC(F)F)c1 | -7% | 45* | -6% | 92* | -3% | -3%
c1ccc(CCCc2nc(-c3ccccn3)no2)cc1 | 0% | 46* | -7% | 62* | u | -3%
COc1ccc(S(=O)(=O)Nc2cccc(-c3ccc(N4CCCCCC4)nn3)c2)cc1OC | 1% | 35* | -4% | 40* | -4% | 4%
Brc1ccc(COc2ncnc3ccccc23)cc1 | 1% | 7 | -7% | -3 | -3% | 1%
Cc1c(C)c2c(cc(C)c3c(-c4ccc(Br)cc4)coc32)oc1=O | -3% | x | x | x | x | x
Cc1oc2ncnc(N3CCCCC3)c2c1C(=O)NCC1CCN(Cc2ccc(F)cc2)CC1 | -5% | x | x | x | x | x
Cn1nnnc1SCc1nnc(-c2ccccc2Br)o1 | -11% | 33* | -9% | 86* | -5% | 7%
COc1cccc(C2CC(=O)N(c3ccc(F)cc3)C3=C2C(=O)OC3)c1OC (configuration not stated) | -4% | x | x | x | x | x
O=C(c1ccc([N+](=O)[O-])cc1)n1nc(-c2ccccc2)nc1NCc1ccccc1 | -2% | 47* | -4% | 69* | 4% | 1%
CCOC1=C2[C@H](c3ccc(CC)cc3)N(S(=O)(=O)c3ccc(C)cc3)C[C@H]2n2c(=O)n(-c3ccccc3)c(=O)n2C1 | 4% | x | x | x | x | x
C=CC[n+]1c(C)csc1Nc1ccc(C)cc1 | 0% | 24* | x | 37 | 3% | 1%
C(=N\Nc1nc(N2CCCCC2)nc(N2CCCCC2)n1)/c1c[nH]c2ccccc12 | 2% | 10 | 0% | -4 | -4% | 1%
O=C(N/N=C/c1cccs1)c1cc(-c2ccc(Cl)s2)[nH]n1 | 4% | 7 | 29% | 5 | -1% | 3%
COC(=O)c1ccc(COc2ccccc2/C=N/NS(=O)(=O)c2ccccc2)cc1 | -4% | 17 | -14% | 18 | -4% | 7%
N/C(=N\OC(=O)CCC1CCCCC1)c1cccnc1 | -1% | 17* | -1% | 35* | -20% | -5%
CCOC(=O)c1cc(C(=O)Nc2cccc(C)c2)nn1C | -9% | 40* | -36% | 155* | -5% | -27%
Nc1ccc(N=Nc2ccccc2)c2ccccc12 | -2% | 22* | u | 22 | -2% | 1%
O=S(=O)(c1ccc(Cl)cc1)N1CCN(c2nc(-c3ccc(Cl)cc3)nc3ccccc23)CC1 | x | 12 | x | 39 | x | x
Cc1ccc(N=Nc2c(C)[nH]n(-c3ccccc3)c2=O)cc1Br | 5% | 5 | 0% | 17 | -3% | 5%
SMILES | Tb PYK inh | CHX counter | NS1 function inh | Shiga inhibitor | SARS PLpro yeast | LmPK inh
Cn1c(N)c(C(=O)Nc2cccc(Cl)c2)c(=O)n(C)c1=O | 2% | -1 | 4% | -3 | 1% | -9%
COc1ccc2c(c1)c(=O)oc1cc(OCC(=O)NCC3CCC(C(=O)O)CC3)ccc12 (configuration not stated) | -3% | -3 | -11% | -5 | 0% | -8%
O=C(Nc1nccs1)c1ccc2ccccc2c1 | 4% | 52* | -28% | 79* | 2% | 1%
c1ccc(OCCSc2nc3ccccc3o2)cc1 | -8% | 22* | -20% | 99* | -1% | -5%
CN(C(=O)c1ccnn1C)C1CCCN(Cc2ccccc2F)C1 (configuration not stated) | 3% | -3 | 8% | 13 | -4% | -6%
Cc1ccc2[nH]c(SCC(=O)N3CCOCC3)nc2c1C | -1% | 52* | 0% | 98* | 2% | -4%
Cc1ccc(NC(=S)Nc2cccc3ccccc23)cc1F | 4% | 42* | -5% | 81* | 3% | 3%
O=C(Nc1ccc(F)c(Cl)c1)C1CCN(S(=O)(=O)c2ccc3[nH]c(=O)ccc3c2)CC1 | 0% | x | x | x | x | x
Cc1ccc(C(=O)N2CCN(S(=O)(=O)c3ccccc3[N+](=O)[O-])C2)cc1 | 8% | 37* | x | 92* | 1% | -5%
CC(=O)Nc1ccc2ccccc2c1 | 4% | 29* | -11% | 43 | 6% | -7%
c1ccc2cc(Sc3ncnc4c3oc3ccccc34)ccc2c1 | 0% | -4 | -1% | -6 | 1% | 8%
Cc1nc2nc(NC(=O)c3ccco3)nn2c(C)c1Cl | 2% | 9 | 11% | 43* | -1% | -3%
CCOC(=O)NCCOc1ccc(Oc2ccccc2)cc1 | x | 21* | x | 30* | x | x
C[C@H]1CN([C@@H](C)CO)C(=O)CCCn2nncc2CO[C@H]1CN(C)S(=O)(=O)c1ccc2c(c1)OCCCO2 | -5% | x | x | x | x | x
COC1CC2CCC(C)[C@](O)(O2)C(=O)C(=O)N2CCCCC2C(=O)OC(C(C)CC2CCC(O)C(OC)C2)CC(=O)C(C)/C=C(/C)C(O)C(OC)C(=O)C(C)CC(C)C=CC=C/C=C\1C (some centres not stated) | 7% | x | x | x | x | x
COc1cccc(OCc2nnc(SC)n2C)c1 | -12% | 32* | -74% | 45 | 2% | -5%
CC1Cc2ccccc2N1C(=S)NC(=O)c1ccco1 (configuration not stated) | -9% | 6 | x | 23 | -1% | -5%
Cc1ccc(-c2cnc(N)n2C)cc1C | -10% | 30* | -5% | 32 | -8% | -4%
Oc1[nH]c2ccccc2c1N=Nc1ccccn1 | 4% | x | x | x | x | x
Cc1ccc(C)c(OCc2cc(C(=O)N3CCC(N4CCCC(O)C4)CC3)no2)c1 (configuration not stated) | 3% | 0 | 0% | 6 | 1% | 0%
C=CCOc1ccc(C2C(C(=O)c3ccco3)=C(O)C(=O)N2CCCN(CC)CC)cc1 (configuration not stated) | 3% | 9.5* | 0% | 31 | 4% | -6%
O=C(Cc1ccccc1)NCC(=O)N1CCC2(CC1)NCCc1[nH]cnc12 | 7% | 7 | 5% | 14 | 6% | 6%
O=C(Cn1cccc1C(=O)c1ccccc1)NCc1ccc2c(c1)OCO2 | 0% | 29* | -5% | 52* | 2% | 5%
CSc1ncc(-c2ccc(Cl)cc2)[nH]1 | 0% | 45* | 2% | 76* | -14% | -8%

Source: PubChem
